Compound activity as filed in PubChem BioAssay.
HIV TAR-Tat: TAR RNA-Tat peptide displacers, HIV-1, primary screen, biochemical, FRET, FAM/TAMRA-labeled Tat | HIV-1 TAR RNA, Tat peptide displacement FRET; active compounds read high | z-score (concentration not given with the values) | hit rate 0.6% among 100,000 | AID 1259389, 2018; active = z-score of 3 or more in at least 2 runs
CDC25B CDK2 inh: primary biochemical HTRF screen for blockers of M-phase inducer phosphatase 2 binding to CDK2/cyclin A. AID 1259370, 2018. z-score (concentration not given with the values). HTRF CDC25B-CDK2/CyclinA binding, anti-His/anti-Flag; active compounds read high. hit rate 0.72% among 94,000; in the data active = z-score above about 3.2
Starred values were filed as active, the others as inactive; / = no result given; ! = not active in a repeat. Shown are actives, neighbours in structure and some others; about 0.93% of the full set was active somewhere.

SMILES | HIV TAR-Tat | CDC25B CDK2 inh
COc1ccc(C2CC(=O)N3CN(Cc4ccco4)CSC3=C2C#N)cc1 (stereo unspecified) | 1.8 | 3.2*
CC(C)Cn1cc(NC(=O)NCCCN(C)c2ccccc2)c2ccccc2c1=O | -0.7 | 19*
O=C1NC(=O)/C(=C/c2ccc(-c3ccc(F)cc3O)o2)S1 | / | 0.33
Cc1c(C(=O)NCC(c2ccco2)N2CCCC2)oc2ccc(Br)cc12 (stereo unspecified) | -0.08 | -0.69
O=C(CSc1ncc(S(=O)(=O)c2cccc(Cl)c2)c(=O)[nH]1)Nc1ccccc1 | -0.24 | -1.4
CC1CCN(CCCNS(=O)(=O)c2ccc3c(c2)oc(=O)n3C)CC1 | / | -2.8
CC(C)Cn1cc(NC(=O)Nc2ccc(Br)cc2F)c2ccccc2c1=O | -0.05 | 14*
COc1nc(NCCO)nc(Nc2ccc(Cl)cc2)n1 | 1.3 | /
CC(Sc1nnc(-c2cccc(NC(=O)c3cccc4ccccc34)c2)n1C)C(=O)O (stereo unspecified) | / | -1.1
CNC(=O)c1nnsc1N1CCCCC1 | 0.75 | /
COc1ccc(Nc2nc(N)c3cc(OC)c(OC)cc3n2)cc1Cl | 2.1 | 8.3
COc1ccc(C2CC(=O)N3CN(Cc4cccnc4)CSC3=C2C#N)cc1 (stereo unspecified) | 1.2 | -0.28
COc1ccc(N2CSC3=C(C#N)C(c4ccc(SC)cc4)CC(=O)N3C2)c(OC)c1 (stereo unspecified) | -0.01 | 2.5
COc1ccc2nc(Nc3sc4c(c3C(N)=O)CCCC4)sc2c1 | -1.3 | 4.3*
COC(=O)Cn1ncc2c3ccccc3n(Cc3ccccc3F)c2c1=O | -0.17 | 0.01
O=C(c1cnn2cc(Br)cnc12)N1CCCC1c1cccc(F)c1 (stereo unspecified) | 30* | 0.57
N#CC1=C2SCN(c3ccc(Cl)cc3)CN2C(=O)CC1c1cccs1 (stereo unspecified) | -0.61 | 6.3*
Cc1ccc(S(=O)(=O)Nc2cc(S(=O)(=O)c3ccc(C)cc3)c(O)c3cccnc23)cc1 | 1.5 | 0.77
COCCOC(=O)C1=C(C)Nc2nc3ccccc3n2C1c1ccccc1Cl (stereo unspecified) | 1.7 | 1.9
Cc1ccc(S(=O)(=O)N2CCCC(c3nc(-c4ccccc4Cl)no3)C2)cc1C (stereo unspecified) | 1 | /
Cc1cccc(-c2nc3sc(C)cc3c(=O)o2)c1 | 1.3 | 7.6*
CCCCCCCCCCCCCCCCCCN=C(C)N | / | 4.5*
CC(c1ccccc1)N1CSC2=C(C#N)C(c3cccs3)CC(=O)N2C1 (stereo unspecified) | 9.8* | 4.4*
CCN1CCN(C(=O)c2c(C)oc3c2cc(OC(C)=O)c2ccccc23)CC1 | -2.3 | 7.7*
CC1(C)OC(=O)C(=Cc2ccc(Cl)cc2Cl)C(=O)O1 | / | 9.2*
SMILES | HIV TAR-Tat | CDC25B CDK2 inh
CC(C)C[C@@H](C=O)NC(=O)[C@H](CC(C)C)NC(=O)[C@H](CC(C)C)NC(=O)OCc1ccccc1 | 3.9*! | /
COC(=O)c1sccc1NC(=O)Cc1cccs1 | / | -1.3
CCOc1c(N2CCN(c3ccc(OC)cc3)CC2)c(=O)c1=O | 0.27 | /
CCC(=O)Nc1ccc2c(c1)sc(=O)n2C | 1.1 | /
O=C(CN1C(=O)c2cccnc2Sc2ccccc21)Nc1ccc2c(c1)OCCO2 | 0.53 | /
CCOc1cc(CNc2ccc3[nH]c(=O)[nH]c3c2)cc(Br)c1OCC | 0.85 | -1.7
CCN(CC)c1ccc(NC(=O)CCc2c(C)nc3c4c(C)cc(C)nc4nn3c2C)c(C)c1 | 6.4* | -0.09
Fc1ccc(NC(=S)Nc2ccc3cn[nH]c3c2)cc1 | / | 20*
O=c1c(O)c(-c2ccc(O)cc2O)oc2cc(O)cc(O)c12 | 25* | -1.9
O=C(Nc1nn2c(-c3ccccc3)nnc2s1)c1ccco1 | 17* | -1.9
CCCOC(=O)Cn1nnc2sc3c(c2c1=O)CCC(C(C)(C)C)C3 (stereo unspecified) | 1.9 | 0.05
CCCc1[nH]nc2c1C(c1c(F)c(F)c(F)c(F)c1F)C(C#N)=C(N)O2 (stereo unspecified) | / | -0.4
CN(CCO)CCNc1cc(N2CCOCC2)c2noc3c2c1C(=O)c1ccccc1-3 | -5.5 | -1.6
CC(C)c1ccc(-c2c(Nc3ccc(Cl)cc3F)c(=O)c2=O)cc1 | 3 | /
CCOC(=O)c1cc(CO)cc(C(=O)OCC)c1 | / | -2
Cn1c(=O)[nH]c2cc(-c3noc(Cc4ccc(F)cc4)n3)ccc21 | 1.5 | /
O=C1c2ccccc2C(=O)c2cc(NC(=O)C(Cl)(Cl)Cl)ccc21 | / | 16*
N#Cc1c(NC(=O)COCc2cc(-c3cccs3)on2)sc2c1CCC2 | 0.03 | /
O=C(Nc1nn2c(-c3ccco3)nnc2s1)c1ccc(F)cc1 | 0.03 | -1.7
CN1C(=O)c2ccccc2C(C(=O)Nc2cc(F)ccc2F)C1c1cccs1 (stereo unspecified) | 3.5 | /
COc1ccccc1C1Nc2cccc3cccc(c23)N1 | 4 | -0.15
CCN(CC)CCCNC(=O)c1nn(C)c2c1CS(=O)(=O)c1ccccc1-2 | 6.9* | -1.5
COC(=O)C1=C(C(=O)OC)SC(=C2C(=S)C(C)(C)Nc3ccccc32)S1 | 0.87 | 14*
COc1ccc(C(=O)Cn2c3ccccc3n3nc(-c4ccco4)nc23)cc1 | 7.1* | -5.4
Cc1oc2ccc(NS(=O)(=O)c3ccccc3)cc2c1C(=O)O | 18* | -0.14
SMILES | HIV TAR-Tat | CDC25B CDK2 inh
CCN(C(=O)CSc1nc(-c2ccc(C)cc2)nc2cc(=O)[nH]n12)c1ccccc1 | 0.56 | /
COc1ccc(N)cc1-n1c(C)ccc1C | 10* | 1.9
CCC1(C)Cc2ccccc2C(NC(=O)Nc2ccc(Cl)cc2)=C1C#N (stereo unspecified) | 1.4 | -0.34
Fc1ccc(-c2cn3c(n2)Cc2ccccc2C3)cc1 | / | 18*
CC1CCC(NS(=O)(=O)c2ccc3[nH]c(=O)ccc3c2)CC1 (stereo unspecified) | 32* | /
CCCSCCCn1cnc2c([nH]c3ccc(Cl)cc32)c1=O | 1.6 | -0.62
C1=C(c2ccc3c(c2)c2c4n3CCNC4CCC2)CCC1 (stereo unspecified) | / | 14*
COc1ccc(C(=O)N2c3nc(-c4cccnc4)nn3C3(CCCCC3)[C@@H]3CCCC[C@@H]32)cc1 | 2.1 | -1.6
O=C(Nc1ccc(OCc2cc(=O)n3cc(Cl)ccc3n2)cc1)c1ccco1 | 0.62 | /
c1ccc(CN2CCn3c(nc4ccccc43)C2)cc1 | 0.68 | -1.8
CCc1cc2c(=O)oc(-c3ccccc3)nc2s1 | 0.63 | -0.8
O=C(O)c1ccc2c(c1)C1C=CCC1C(c1cccc(F)c1)N2 (stereo unspecified) | 9.3* | 0.43
Cc1ccc(N(C)S(=O)(=O)c2cc3[nH]c4c(c3cc2C)C(=O)CC(C)(C)C4)cc1 | -1.1 | /
Cc1ccc(C2Nc3ccccc3NC3=C2C(=O)CC(c2cccs2)C3)cc1 (stereo unspecified) | 3.5 | -0.78
COc1cc(OC)cc(C(=O)Nc2sc3c(c2C(N)=O)CCCC3)c1 | / | -0.63
CCS(=O)(=O)c1nc(S(=O)(=O)c2ccc(Cl)cc2)c(NC2CCCC2)s1 | -0.12 | -0.88
